Measured values reported in the supplement of paper PMC3334620.
Whole data set: some 33,000 sequences, median “E-score (-0.5 to 0.5)” near -0.011, cut for the highest 2% near 0.28. The sample as a whole holds a higher share of the highest values than the screen did.

Target: T1, Gcr1 (UniProt P07261)
T1 sequence: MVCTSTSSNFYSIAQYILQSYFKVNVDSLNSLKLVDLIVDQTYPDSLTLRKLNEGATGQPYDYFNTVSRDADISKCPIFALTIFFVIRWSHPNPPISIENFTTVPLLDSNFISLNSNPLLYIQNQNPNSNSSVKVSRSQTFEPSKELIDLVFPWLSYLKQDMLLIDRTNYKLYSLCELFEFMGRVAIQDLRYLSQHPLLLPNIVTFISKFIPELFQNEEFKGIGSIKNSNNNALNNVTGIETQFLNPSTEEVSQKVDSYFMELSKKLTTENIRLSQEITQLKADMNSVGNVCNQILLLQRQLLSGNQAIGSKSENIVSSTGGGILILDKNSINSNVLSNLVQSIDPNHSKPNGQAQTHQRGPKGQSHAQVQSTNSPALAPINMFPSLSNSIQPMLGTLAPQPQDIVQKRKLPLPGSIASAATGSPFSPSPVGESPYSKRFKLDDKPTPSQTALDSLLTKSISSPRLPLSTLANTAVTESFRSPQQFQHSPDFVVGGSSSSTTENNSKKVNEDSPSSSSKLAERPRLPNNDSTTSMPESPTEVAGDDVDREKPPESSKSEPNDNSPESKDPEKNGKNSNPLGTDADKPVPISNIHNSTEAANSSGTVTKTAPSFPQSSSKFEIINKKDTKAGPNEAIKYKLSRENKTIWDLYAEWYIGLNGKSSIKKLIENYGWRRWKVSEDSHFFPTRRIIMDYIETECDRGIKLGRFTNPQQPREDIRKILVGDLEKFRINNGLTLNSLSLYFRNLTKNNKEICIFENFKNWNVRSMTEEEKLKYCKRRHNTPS
Assay: PBM E-score (8-mer binding enrichment) (E-score (-0.5 to 0.5)); higher = stronger / more preferred TF binding
Details: protein concentration: 100 nM; construct: GST-full length
Procedure: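 Universal 'all 10-mer' protein binding microarrays (Agilent AMADID 015681) probed with GST-tagged S. cerevisiae TFs (full-length or DBD) made by in vitro transcription/translation (PURExpress), about 100-200 nM. Bound TF was detected with fluorescent anti-GST. Each ungapped 8-mer (which stands for itself and its reverse complement) is scored by the PBM enrichment score (E-score), a modified Wilcoxon-Mann-Whitney statistic from -0.5 to +0.5, computed with the Universal PBM Analysis Suite. Scale: above 0.35 generally sequence-specific binding.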

Row | Sequence | PBM E-score
1 | AATCTGGC | 0.0826
2 | ATTCAGGG | 0.123
3 | GGCAGCAC | -0.0566
4 | ACTTCCCC | 0.0219
5 | AAAATAGC | 0.272
6 | AGGCGCAG | 0.157
7 | GGGAACCA | 0.314
8 | CGATGCCG | 0.145
9 | ATTCCTAC | 0.0721
10 | CAGGCCGA | -0.0271
11 | CGGGATTC | 0.39
12 | ATTACAGA | 0.053
13 | GACGCCGC | 0.37
14 | ATTCCAAG | 0.196
15 | CGGCGTGC | -0.094
16 | GAGTTTCA | -0.0957
17 | ACGCTAGA | -0.0413
18 | AGAACCCA | 0.234
19 | CGGGTGTC | -0.116
20 | GAAGCTGA | 0.322
21 | AGCACCTA | 0.241
22 | GGTGCTGA | 0.335
23 | AGAGGATA | -0.0247
24 | AGCAGCCA | 0.35
25 | AGCCTCTA | 0.0722

Row | Sequence | PBM E-score
26 | CATCCAAA | 0.298
27 | CGATTCCC | 0.0331
28 | GCTTCCAA | 0.443
29 | AGGGCAGC | 0.0608
30 | GGAGTACC | -0.0959
31 | CGGCTGGA | 0.0497
32 | GTTCCAGA | 0.257
33 | CACACAAG | 0.128
34 | GGGGTTTA | -0.117
35 | AAACCTAA | 0.0813
36 | GCTTCTAC | 0.301
37 | ACAAGACC | -0.0386
38 | AATTCCCC | 0.0615
39 | GCTTCTTA | 0.338
40 | CCTGTGAG | -0.218
41 | AGATCCAC | 0.183
42 | GGTTCCAA | 0.391
43 | GCAATCGC | -0.113
44 | TATGAAAA | 0.131
45 | AAATAGGA | 0.335
46 | TATTGCCA | 0.00643
47 | CAACCGGA | 0.206
48 | ACGCTGCA | 0.0243
49 | TACTGGAA | 0.446
50 | AGAGGGGC | -0.044

Row | Sequence | PBM E-score
51 | GAAGCTCC | 0.309
52 | GAGGCGCC | 0.302
53 | ACGAATCC | 0.288
54 | AAAACTGG | 0.254
55 | CGTTCTAG | 0.0647
56 | CACGCTGA | -0.0481
57 | AGTAGAAG | 0.327
58 | GCGCGCCA | 0.0132
59 | AGCCCCCG | -0.0643
60 | CTAAACGA | -0.00769
61 | AATTGTCT | -0.147
62 | ATACAGGC | 0.223
63 | CAGAACCG | 0.106
64 | ACAGCCAC | -0.00306
65 | AGCACGCT | -0.123
66 | AGGAATCG | 0.294
67 | TCTTCCAA | -0.0111
68 | AGGGCATC | 0.129
69 | AAACAGAG | -0.244
70 | ACAAAGAG | -0.078
71 | GTCACTAA | 0.107
72 | CTGGTTCA | -0.192
73 | AACCAGAG | 0.0777
74 | GAAGCCGC | 0.439
75 | CTACGCAG | 0.0122

Row | Sequence | PBM E-score
76 | CGGCTGCA | 0.0568
77 | CAGTGGAA | 0.244
78 | GACAGGAC | 0.0783
79 | CAAGCGGA | -0.137
80 | GTGTTCCA | 0.112
81 | GATGCGGA | 0.033
82 | ATAGTGAA | -0.116
83 | CCTGGATC | -0.00306
84 | ATGTTGTC | -0.117
85 | CGTTGCCA | 0.0696
86 | ACGGGAAG | 0.112
87 | CATTTGGA | 0.172
88 | GCGCCCAA | 0.18
89 | AACATCCG | 0.164
90 | CACAAGGC | -0.161
91 | CGCAGAGC | -0.291
92 | CCCACTAC | 0.187
93 | GAGGACAC | -0.225
94 | ATGATTTC | -0.142
95 | GAAGCCAA | 0.29
96 | ATCGTCCA | 0.0357
97 | GCACTTCC | 0.168
98 | CAACCAAG | 0.0892
99 | AAGGAAGG | -0.0778
100 | ATACGAAT | 0.113

Row | Sequence | PBM E-score
101 | ATGGCTTA | 0.0216
102 | ACGCCCTA | 0.178
103 | GTAGGAAC | 0.0386
104 | CATTTGGC | -0.0265
105 | GCCTTCAC | -0.0793
106 | ATTTATGC | 0.0089
107 | ATTACAGG | 0.355
108 | GCTGATCC | -0.0746
109 | AAGGTGCA | -0.0118
110 | TCAGCCAA | -0.102
111 | AAGAGGGG | 0.0114
112 | GCAGAGAA | -0.0151
113 | ACTACTCC | 0.0438
114 | AGGTTGCC | 0.28
115 | CATCCAGA | 0.268
116 | GAGTCCCA | 0.313
117 | AGCTGCTA | 0.226
118 | CAACCAAC | -0.102
119 | GTGGAAGA | 0.172
120 | AAGGAGGT | -0.0668
121 | GCAGCCGC | 0.282
122 | TTCCTAAA | 0.36
123 | CCATCCGG | -0.0299
124 | CGGCTGCC | 0.376
125 | CTATCGCC | -0.00847

Row | Sequence | PBM E-score
126 | ACGAAGAT | 0.00119
127 | AGATCGAT | -0.137
128 | CCACCGCG | -0.0592
129 | ATCTGGAA | 0.333
130 | CTAGCTGC | 0.161
131 | ACTGGATC | 0.316
132 | CGGATGCA | 0.0929
133 | GACGCTGC | 0.332
134 | TACCACTA | 0.365
135 | TATTCCAA | 0.224
136 | AAAGACTC | -0.195
137 | ATTCAGGA | 0.282
138 | AAATGGAA | 0.239
139 | CCGTATAA | 0.195
140 | ATCCGGAT | 0.286
141 | CGACATTC | -0.0306
142 | AAAAGAGC | -0.0507
143 | CCGGTATC | 0.288
144 | GCCAGCTA | -0.135
145 | ATGTACAC | 0.00539
146 | CTGCTACA | 0.0929
147 | AGGGATGC | 0.098
148 | ATAAGCTG | 0.15
149 | AGAGCTGG | -0.143
150 | GCCAGGTA | 0.0834

Row | Sequence | PBM E-score
151 | GAGCACCA | 0.207
152 | CCCGACGG | -0.158
153 | CGATTCCG | -0.0838
154 | AAAGAGAC | 0.0252
155 | CGGGATCC | 0.371
156 | CCTGATCC | 0.0357
157 | GGCTTCAC | -0.14
158 | ACCCTGCG | -0.0486
159 | CCGATACA | 0.0692
160 | ATTCAAGC | -0.0491
161 | AAGCAAAA | -0.075
162 | GGAATTCC | 0.426
163 | CAGGATGG | -0.132
164 | ACGGCTCG | -0.105
165 | ACCTTCCC | -0.00014
166 | AAAGTTAA | 0.0767
167 | CCATCCAC | -0.0219
168 | ACTGCTAT | -0.225
169 | CACTTCCG | 0.0282
170 | AACATCCA | 0.193
171 | CCCGAACA | -0.00034
172 | ACCTGTGG | -0.0729
173 | AACCTGTA | 0.211
174 | ACGACGCG | 0.0493
175 | AGCAACCC | 0.00142
